# Whole data set: some 33,000 sequences, median “E-score (-0.5 to 0.5)” near -0.011, cut for the highest 2% near 0.28. Shown is part of a subset that was picked to be rich in the highest values.
# Biological target: T1, Gcr1 (UniProt P07261)
# T1 sequence: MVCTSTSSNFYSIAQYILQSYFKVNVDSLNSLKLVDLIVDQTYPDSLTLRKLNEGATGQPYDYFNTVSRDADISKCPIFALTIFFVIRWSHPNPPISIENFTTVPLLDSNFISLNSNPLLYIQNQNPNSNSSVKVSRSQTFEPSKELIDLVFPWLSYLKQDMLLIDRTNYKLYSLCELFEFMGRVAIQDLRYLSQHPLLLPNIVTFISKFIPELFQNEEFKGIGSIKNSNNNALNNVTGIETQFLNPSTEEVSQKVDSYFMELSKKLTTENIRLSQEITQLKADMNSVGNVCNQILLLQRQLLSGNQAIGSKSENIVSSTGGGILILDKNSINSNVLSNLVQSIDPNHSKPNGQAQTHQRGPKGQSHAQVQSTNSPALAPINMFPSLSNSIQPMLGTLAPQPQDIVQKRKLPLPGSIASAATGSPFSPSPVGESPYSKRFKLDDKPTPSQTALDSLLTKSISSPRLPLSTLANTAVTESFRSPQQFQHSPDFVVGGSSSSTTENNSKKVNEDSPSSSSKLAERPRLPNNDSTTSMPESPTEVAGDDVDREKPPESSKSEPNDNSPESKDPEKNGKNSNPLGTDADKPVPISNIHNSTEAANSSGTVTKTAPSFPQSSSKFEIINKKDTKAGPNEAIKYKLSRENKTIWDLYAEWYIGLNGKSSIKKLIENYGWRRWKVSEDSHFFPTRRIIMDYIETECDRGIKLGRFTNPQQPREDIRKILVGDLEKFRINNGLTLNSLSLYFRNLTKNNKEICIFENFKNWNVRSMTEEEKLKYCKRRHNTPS
# Experiment: PBM E-score (8-mer binding enrichment) (E-score (-0.5 to 0.5)); higher = stronger / more preferred TF binding
# Conditions: protein concentration: 100 nM; construct: GST-full length
# Method: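 Universal 'all 10-mer' protein binding microarrays (Agilent AMADID 015681) probed with GST-tagged S. cerevisiae TFs (full-length or DBD) made by in vitro transcription/translation (PURExpress), about 100-200 nM. Bound TF was detected with fluorescent anti-GST. Each ungapped 8-mer (which stands for itself and its reverse complement) is scored by the PBM enrichment score (E-score), a modified Wilcoxon-Mann-Whitney statistic from -0.5 to +0.5, computed with the Universal PBM Analysis Suite. Scale: above 0.35 generally sequence-specific binding.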
row,Sequence,PBM E-score
1,CGGCGCGC,0.193
2,CGCCATAG,-0.14
3,ACGAAGCT,0.399
4,AAGAAGCT,0.386
5,AGTGGATG,0.394
6,TAAAGAGA,0.0201
7,CATTCCTA,-0.0304
8,GCGCCTGA,0.171
9,GGGGTTTA,-0.117
10,GAAGAAGA,0.183
11,AGACGCCG,0.421
12,AGAACTGG,0.262
13,AAAAGTAA,0.157
14,GATGGATA,0.0193
15,TATAGGAA,0.318
16,ATGAATCC,0.0178
17,CAAGCTGA,-0.139
18,ATGGAACG,-0.0103
19,GAAGCGTC,0.268
20,CACCACTC,0.134
21,ACAGGATC,0.197
22,ATGGCGCC,0.343
23,AACAGTGC,-0.142
24,ACCCAGGT,0.0419
25,GGAACCTA,0.401

row,Sequence,PBM E-score
1,CGGGAGAC,0.036
2,ACTGTCTC,-0.0499
3,AGTGGCTA,-0.0284
4,GGAAGCGA,0.175
5,GGCTCCCA,0.348
6,CGGAATAA,-0.168
7,ATTACAGC,-0.134
8,CGGGCTTC,0.415
9,ATCGAGGC,-0.0857
10,AGGACGAG,-0.073
11,GCGGTTCA,-0.231
12,ACACTGGT,0.035
13,AGTGGCAC,0.15
14,CGTATCTC,0.0698
15,AGGGAAAA,0.108
16,AACATCCA,0.193
17,CGGGAGCA,-0.109
18,ATCTGGAC,0.133
19,AGGCACTG,-0.0493
20,AGGGAAGA,-0.198
21,AGTGGACC,-0.0505
22,GATGCTAA,0.372
23,AGGCATCA,-0.162
24,TAAACCGA,-0.235
25,GGTGGGGA,0.345

row,Sequence,PBM E-score
1,CGTCCAGA,0.233
2,CGGCATCC,0.444
3,AGTGGATA,0.0533
4,TAGCGATA,-0.0939
5,TGTTCCAA,0.112
6,GGAAGTTA,0.339
7,AAAGCTGA,0.113
8,CCGGGACA,-0.0293
9,ACTTCCAG,0.377
10,CCATCCAA,-0.121
11,AATACTGT,0.0108
12,ATAGAGAA,-0.111
13,CAATCGAG,0.00485
14,AGAAGCTC,0.273
15,ATGGGCTC,0.102
16,GAATCCAA,0.309
17,CTGGTGCC,0.352
18,ACGACGCC,0.217
19,CCTATAGC,-0.0383
20,GGGCCTAC,-0.25
21,ACGCTTCC,0.313
22,GCGTTCAC,0.00885
23,ATGAAATG,0.104
24,CGGCATAC,-0.113
25,ACCCCTGA,0.0403

row,Sequence,PBM E-score
1,AAATTGTG,-0.0559
2,AGTTGCCA,0.134
3,AAGAGGGG,0.0114
4,CTCTCGCA,0.0115
5,GCTATTGA,-0.21
6,ATGGAAGG,-0.201
7,CGGGCGTC,0.307
8,AGATGAGC,-0.102
9,ACCCGCCC,-0.135
10,GGGCACCA,0.364
11,CTACTATC,0.146
12,GGATGGCA,-0.167
13,GATGGCCA,-0.214
14,AGCTGCTA,0.226
15,AGAAGAAT,0.119
16,GGAAGCTA,0.457
17,GACGCCGC,0.37
18,ATGGTGCC,0.227
19,CGGATCCC,0.341
20,ACTTCCGA,0.0686
21,AGTCTATG,-0.147
22,AGCATCAA,0.0409
23,ACCACTGA,0.0982
24,GGCGCCAA,0.377
25,ATGTTCCG,-0.119

row,Sequence,PBM E-score
1,ACTGGTCC,-0.314
2,CCCGGATC,0.256
3,CTCTTTAA,-0.101
4,AAAGAAGC,0.262
5,AGGGTGCG,0.0402
6,CCGGCATC,0.38
7,AAGGATGC,0.313
8,AACTGGAA,0.342
9,CGCATCCG,0.221
10,CCGGAGAA,-0.189
11,CTGGAAAC,0.196
12,CATGCCTA,-0.112
13,ACGCGTCA,-0.171
14,ATAAGCTA,-0.078
15,CACGAAGA,-0.098
16,CACTCCAG,0.0875
17,GAACCCCC,0.0349
18,CGACGTCC,0.0613
19,TCCGGAAA,0.172
20,CGTGGAAG,0.0771
21,GCGATCCC,0.0838
22,CTGGATGC,0.425
23,GTCGGGGA,0.102
24,AAGGAAGA,-0.00011
25,GCCGGCGC,0.0181

row,Sequence,PBM E-score
1,AAGGTAAA,0.0141
2,AAGCATCA,-0.0253
3,TGGCGCCA,0.37
4,CGCGCATC,0.252
5,CGCATCGA,0.0887
6,AGTGGCAG,0.287
7,AGACCCAT,-0.152
8,GCGTCCCA,0.282
9,ATAGGCTG,-0.0658
10,AGGCACCA,0.136
11,CCGGATGC,0.4
12,CTGGCTTA,-0.159
13,AAGCAGCT,0.33
14,TAATTGAA,0.228
15,GTAGGATA,-0.109
16,CGTGGGCC,-0.23
17,ACGTATAA,0.132
18,CCGCGAGC,-0.0368
19,AACGAAGC,0.00062
20,CGCAACCG,0.24
21,AGTTCCCA,0.22
22,CTAGCTTC,0.316
23,CCGATACA,0.0692
24,ATACCGGG,0.208
25,ATCCGGAC,-0.106

row,Sequence,PBM E-score
1,AGTAGAAG,0.327
2,GGTCGATA,-0.135
3,CTGGGGTA,-0.0593
4,ACTATAGA,0.0257
5,ACACACTC,0.0505
6,CGGGTTCA,-0.204
7,GAAGCCAC,0.417
8,CATCCAAC,-0.0403
9,GTATGTCA,0.136
10,GCATCAAC,0.15
11,AGAAAAAC,0.134
12,AAACAGGA,0.363
13,AGTTCCTA,0.116
14,GTCACTAA,0.107
15,CATCCAAA,0.298
16,GGGATAAC,0.0951
17,ACACGCCT,-0.087
18,TACCAGAA,0.34
19,GTTCTCAA,-0.129
20,CGTACCGC,-0.162
21,GATCCCAC,0.235
22,AGGGCACC,0.13
23,AAATGGTT,0.0753
24,CCTTCCAG,0.0686

# Source: the supplement of paper PMC3334620
